A selection: hits, their analogues and other compounds. The true share with any hit is near 1.5%.
TLR9-MyD88 block = TLR9-MyD88 interaction inhibition | 340,000 tested, 0.21% active | Q9NR96+Q99836 | CHO BLA complementation TLR9-MyD88, CCF4 FRET ratio | inhibition, % at 4.98 µM | AID 504734;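 active = inhibition above the mean over all tested compounds plus 3 SD, cut at about 21% in these data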;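 also: 0% = DMSO only wells and 100% = clavulanate BLA inhibitor control wells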
NTR1 agonist = activates human neurotensin receptor 1; P30989; NTR1-U2OS beta-arrestin-GFP spot imaging, agonist mode; activation, % at 20 µM; 330,000 tested, 0.17% active; AID 493036;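 active = activation at or above 40% of the spot to cytoplasm intensity ratio, with at least 20 cells analyzed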;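 also: 0% = DMSO without peptide and 100% = 100 nM NTR1 peptide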
ABHD5-PLIN5 inh = ABHD5-PLIN5 protein interaction inhibition | Q00G26+Q8WTS1 | Split G. princeps luciferase complementation, luminescence, 4 h | inhibition, % at 4 µM | 360,000 tested, 0.78% active;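 active = inhibition above the mean inhibition across every tested compound plus 3 SD, cut at about 22% in these data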;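 also: 0% = DMSO only wells and the 100% control is not disclosed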
Beta2AR agonist = activates human beta-2 adrenergic receptor causing internalization | P07550 | Am2.2-beta2AR cells, FAP receptor internalization, flow cytometry | response, % (test concentration not listed) | 340,000 tested, 0.43% active | AID 504454;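 active = response above a set limit, near 3 SD of response in nonfluorescent compounds, cut at about 42% in these data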
TLR4-MyD88 BLA = inhibitors of human TLR4-MyD88 binding | O00206+Q99836 | HeLa CL3-4 TLR4/MyD88 BLA complementation, FRET ratio | inhibition, % at 8.4 µM | 200,000 tested, 0.18% active; in the data active = inhibition above about 25%;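 also: 0% = vehicle and 100% = reference inhibitor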
NOD2-RIPK2 inh = inhibitors of human NOD2-RIPK2 interaction. inhibition, % at 4.98 µM. CHO BLA complementation NOD2-RIPK2, CCF4 ratio. 360,000 tested, 0.38% active; in the data active = inhibition above about 21%;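 also: 0% = vehicle only and 100% = reference blocker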
* = called active by the depositor; · = no result given; ! = not active in a repeat.

SMILES	TLR9-MyD88 block	NTR1 agonist	ABHD5-PLIN5 inh	Beta2AR agonist	TLR4-MyD88 BLA	NOD2-RIPK2 inh
CC(C)NCC(O)Cn1c2c(c3ccccc31)CCc1c-2cnn1-c1ccccc1 (centres undefined)	-3	12	19	42	11	14
CC(=O)Nc1cc(-c2ccc(N(C)C)cc2)cn2c(-c3ccc(F)c(Cl)c3)cnc12	·	·	6	·	·	3
Cc1ccc(C(=O)/C=C/c2ccc(-c3ccc(C)cc3)o2)cc1	0	6	14	-18	6	-7
c1ccc(CN(CCN2CCOCC2)Cc2ccccc2)cc1	-4	·	4	-2	·	-10
NC(N)=N/N=C/c1ccc(OCc2ccc(Cl)cc2)cc1	4	20	2	58*	2	-1
C[C@H](NC(=O)c1[nH]cnc1C(=O)Nc1ccc(CNC(=O)OC(C)(C)C)cc1)C(=O)OCc1ccccc1	-1	32	5	48*	·	-8
COc1ccccc1NC(=O)c1cc2c(CO)cnc(C)c2oc1=Nc1cccc(C(N)=O)c1	-3	1	-5	58*	·	1
O=C(CN1CCCN(S(=O)(=O)c2ccc(Br)s2)CC1)Nc1ccc(Cl)cc1	-4	4	50*	-1	-9	-9
Cc1cc(=O)n2ccccc2c1C#N	7	1	1	-3	11	3
CN=c1scc(C)n1/N=C/c1ccc(O)c(O)c1O	4	3	-15	69*	-3	-11
CCCS(=O)(=O)NC(=O)C1(C)CCCN(C(=O)c2c(OC)cccc2OC)C1 (centres undefined)	·	·	-4	·	·	14
COc1ccc(Cl)cc1NC(=O)CC(=O)Nc1cc(Cl)ccc1OC	-14	-1	2	5	·	2
Cc1ccc(OCCN2CCC2(C)C(=O)Nc2ccc3c(c2)OCO3)cc1 (centres undefined)	·	·	-3	·	·	-4
c1ccc(COc2cccc(-c3cc4nc(NCc5cccs5)ccn4n3)c2)cc1	·	·	-11	·	·	1
COc1ccc(NC(=O)C2(C)Cc3c(-c4cccc(C(N)=O)c4)ccnc3O2)cc1 (centres undefined)	·	·	2	·	·	3
COc1ccc(-c2oc3c(c2C#CC(C)(C)O)C(OC)CCC3)cc1 (centres undefined)	·	·	1	·	·	1
COc1ccc(N(C(=O)C(C)C)S(=O)(=O)c2cccs2)cc1	-10	-1	2	-4	-18	-14
O=C(Nc1cccc([N+](=O)[O-])c1)NN1CCCCCC1	-7	·	-3	-2	·	-1
O=Cc1nccc2ccccc12	-7	·	-9	61*	·	1
O=CC1=C(N2CCOCC2)/C(=C\c2ccccc2)CC1	7	0	22*	-3	10	-4
Cc1ccccc1OCC(=O)N/N=C/c1ccncc1	-4	0	23*	-4	4	-6
COc1ccc(-c2ccc(C(=O)NCc3ccncc3)c3occc23)c(C)c1	·	·	5	·	·	7
CCOC(=O)[C@]12CCC=C1N(Cc1cccc3ccccc13)C(=O)[C@H](CC(=O)N1CCN(C(=O)c3ccco3)CC1)C2	·	·	9	·	·	5
CN1CCN(Cc2c(O)ccc3cc(-c4ccccn4)c(=O)oc23)CC1	4	1	5	69*	-1	11
COc1ccc(N=C2NC(=O)/C(=C\C=C\c3ccco3)S2)cc1	2	0	22*	8	-9	-1
SMILES	TLR9-MyD88 block	NTR1 agonist	ABHD5-PLIN5 inh	Beta2AR agonist	TLR4-MyD88 BLA	NOD2-RIPK2 inh
CCc1ccc2c(c1)NC(=O)C2(C)Cc1ccc(Cl)s1 (centres undefined)	·	·	-16	·	·	-8
Cc1ccccc1N1CCN(C2=NC(=O)/C(=C/c3cn[nH]c3-c3ccccc3)S2)CC1	4	3	9	48*	1	-1
Nc1nnc(-c2cc3ccccc3oc2=O)s1	14	0	-1	26	14	12
CC(C)C(NC(=O)OCc1ccccc1)C(=O)NC(Cc1c[nH]c2ccccc12)C(=O)O (centres undefined)	·	·	-12	·	·	-6
O=C(CSc1nc(=O)n2ccccc2n1)Nc1cccc2ccccc12	5	0	9	-4	·	-14
COc1ccc(/C=N\NC(=O)c2cc(O)c(O)c(O)c2)cc1CN1CCN(c2ccc(F)cc2)CC1	-5	·	22*	2	3	-4
COc1ccc(C2(CNC(=O)/C=C\c3ccco3)CCCC2)cc1OC	-4	1	22*	-7	11	10
COc1ccc(NC2=C(NCCO)C(=O)c3ccccc3C2=O)cc1	-9	0	-30	66*	-9	-3
Cc1ccc(C)c(NC(=O)CCC(=O)N/N=C/c2cc([N+](=O)[O-])ccc2O)c1	5	0	2	65*	6	-7
O=C(/C=C/c1ccc2c(c1)OCO2)NCCSCc1c(Cl)cccc1Cl	1	4	-3	77*	-11	0
CCOC(=O)c1cc(-c2cccs2)nc2c1c(C)nn2-c1ccccn1	2	22	0	5	1	14
COc1ccc2o/c(=N\O)c(C(=O)Nc3ccccc3OC)cc2c1	-4	13	1	53*	-1	2
CN(Cc1ccccc1)C(=O)Cn1nnc(-c2ccccc2)c1COc1ccc2ccccc2c1	·	·	5	·	·	-7
Cc1csc(NC(=O)c2ccccc2)n1	-9	2	1	-5	·	7
CCOC(=O)c1c(NC(C)=O)sc2c1CCC(C=NCCCN(CC)CC)=C2Sc1ccccc1	5	9	48*	-921	0	3
CN(C)CCCn1c2c3ccccc3ccc2c2oc(=O)c3ccccc3c21	1	·	-29	43*	·	17
C=C(CN(C)C)C(=O)c1cc(C)ccc1C	0	·	67*	19	·	45*
CN1CCN(CC(=O)N2CCn3c4c(c5cc(C6CCCCC6)ccc53)CCCC42)CC1 (centres undefined)	-5	0	23*	16	0	5
O=C(CS(=O)c1ccc(C(F)(F)F)cc1[N+](=O)[O-])Oc1ccccc1 (centres undefined)	-9	15	9	98*	13	9
